# Assay: probe aNOTCH2 binding on compound microarray – biochemical, small-molecule microarray, 635/667 nm fluorescence, primary screen (AID 1121);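 note: score merges feature fluorescence read at 667 nm with its signal to noise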
# Details: higher = more signal
row,SMILES,composite z-score
1,Cc1ccc(S[C@]2(C(=O)NCCCN(C)C)CC(=O)N(C3CCCCC3)[C@@H]2c2ccc(CO)cc2I)cc1,-0.107
2,O=C1C2C=CC(C(O)C#Cc3ccccc3)N(Nc3ccccc3)C2C(=O)N1c1ccccc1 (stereo unspecified),-0.0176
3,O=C1NC(=O)C2C1C=CC(C(O)C=Cc1ccc([N+](=O)[O-])cc1)N2Nc1ccccn1 (stereo unspecified),0.0337
4,Cc1ccc(S(=O)(=O)N[C@H]2COC(=O)CC=C[C@H](C)COC(=O)N[C@@H](C)C(=O)CC=C[C@@H]2C)cc1,-0.145
5,Cc1ccc(N2C(=O)c3ccccc3[C@](C)(C(=O)NCC(C)C)[C@@H]2c2ccc(CO)cc2)nc1,-0.126
6,O=C1C2C=CC(C(O)c3ccccc3)N(n3cnnc3)C2C(=O)N1Cc1ccccc1 (stereo unspecified),-0.0136
7,COc1cc([C@@H]2N[C@H](C(=O)O)Cc3c2[nH]c2ccccc32)cc(OC)c1OC,-0.089
8,C=CCNC(=O)[C@H]1[C@@H]2C(=O)O[C@@H](c3ccccc3)[C@@H](c3ccccc3)N2[C@@H](c2ccc(O)cc2)[C@]12C(=O)Nc1ccc(C#CCNC(N)=O)cc12,0.12
9,CCC#CCN(Cc1ccccc1Br)[C@H](/C=C/c1ccccc1)[C@@H](O)Cc1ccccc1,-0.145
10,CCCC=C(CCC)[C@@H](NC(=O)c1ccccc1)c1ccccc1,-0.0633
11,CO[C@H]1O[C@H](CO)[C@@H](OC(=O)CCc2ccccc2)[C@@H]2OC(=O)[C@H](Cc3cccc(Br)c3)C/C=C/C[C@@H](Cc3cccc(Br)c3)C(=O)O[C@@H]12,-0.114
12,C=CCC(OC(C)=O)[C@@H]1[C@@H](N(Cc2cccc3ccccc23)C(=O)c2ccc(C)cc2)c2cc(OCCCO)ccc2N1C(=O)c1ccc(-c2ccccc2)cc1 (stereo partly specified),-0.0398
13,Cc1ccc(N2C(=O)c3ccccc3[C@](C)(C(=O)O)[C@@H]2c2ccc(CO)cc2)nc1,-0.228
14,C[C@@H]1CC[C@H]2C(=O)N3[C@@H](CC[C@@H](C)[C@@H]3c3cccc(N4CCOCC4)c3)C(=O)N2[C@H]1c1cccc(N2CCOCC2)c1,-0.217
15,Cc1ccc(S[C@]2(C(=O)NCCN3CCOCC3)CC(=O)N(C3Cc4ccccc4C3)[C@@H]2c2ccc(CO)cc2I)cc1,0.116
16,N#Cc1ccc(NN2C(C(O)c3ccc(I)cc3)C=CC3C(=O)N(c4ccccc4)C(=O)C32)cc1 (stereo unspecified),0.139
17,CCOC(=O)[C@H]1C/C=C/C[C@H](C(=O)OCC)C(=O)O[C@H]2[C@@H](OC)O[C@H](CO)[C@@H](OC(=O)Nc3ccc(Br)cc3)[C@@H]2OC1=O,-0.0863
18,C[C@@H]1C=CCC(=O)OC[C@H]2O[C@@H](C=C[C@@H]2O)[C@H](C)C=CCC(=O)OC[C@H]2O[C@H]1C=C[C@@H]2O,-0.0318

row,SMILES,composite z-score
1,CO[C@@H]1COC(=O)[C@H](C)NC(=O)CC=C[C@@H](C)[C@H](NS(=O)(=O)c2ccc(C)cc2)COC(=O)CC=C[C@@H]1C,-0.0554
2,C=C(CCCC)/C(=C/C[C@@H](OC(=O)c1ccncc1)c1cccc(OCCO)c1)c1cc(C(=O)OC)ccc1OC,-0.0974
3,[N-]=[N+]=NCc1ccccc1C[C@]1(C(N)=O)N=C(c2ccc(OCCCO)cc2)O[C@H]1c1ccccc1CN=[N+]=[N-],0.0256
4,CCCCO[C@H]1C[C@H]2C(Br)=C[C@@]1(CO)C(=O)[C@]21CO1,-0.201
5,CC(C)N1CC=CC23O[C@@H]4/C=C\CCCOC(=O)C4[C@H]2C(=O)N(CCCCCO)[C@@H]3C1=O (stereo partly specified),-0.169
6,CO[C@@H]1COC(=O)[C@H](C)NC(=O)CC=C[C@@H](C)[C@H](OC)COC(=O)[C@H](C)NC(=O)CC=C[C@H]1C,-0.124
7,CCOC(=O)C[C@H]1[C@H](OC(=O)Cc2ccc3c(c2)OCO3)[C@@H](NC(=O)c2ccc3ccccc3c2)c2cc(OCCCO)ccc2N1C(=O)Cc1ccc(OC)cc1,-0.0846
8,CCCN1C(=O)[C@@]2(CCS(=O)(=O)c3ccccc3)N=C(c3ccc(OCCCO)cc3)O[C@H]2c2ccccc21,-0.0956
9,CCCC[C@@H]1C[C@H]1[C@@H](NC(=O)c1cccs1)c1ccc(Cl)cc1,-0.0956
10,C[C@H]1COC(=O)[C@@H]2CCCN2C(=O)[C@@H](C)COC(=O)[C@@H]2CCCN2C1=O,-0.108
11,[N-]=[N+]=NCc1ccccc1C[C@@]1(C(=O)O)N=C(c2ccc(OCCCO)cc2)O[C@@H]1c1ccccc1N=[N+]=[N-],-0.0424
12,O=C1C2C=CC(C(O)C(c3ccccc3)c3ccccc3)N(Nc3ccc([N+](=O)[O-])cc3)C2C(=O)N1c1ccccc1 (stereo unspecified),-0.115
13,CO[C@H]1COC(=O)[C@H](CCSC)NC(=O)CC=C[C@@H](C)COC(=O)[C@@H](OCc2ccccc2)C=C[C@@H]1C,-0.102
14,CCC(=O)[C@]12O[C@@]3([C@@H]4C(=O)OCC[C@@H]41)N(Cc1ccccc1)C(C)=C(C(=O)OC)[C@@H](c1ccccc1)N3C2=O,-0.164
15,COC(=O)[C@@]1(Cc2ccc(OC)cc2)[C@H]2c3cc(C(=O)N(C)C)n(CCc4ccc(OC)c(Br)c4)c3C[C@H]2CN1C(=O)c1ccccc1,0.395
16,C#CCCCON=C1C[C@@H](O)[C@@H](O)[C@@H]2[C@@H]3C(=O)N(Cc4ccc5c(c4)OCO5)C(=O)[C@@H]3CC[C@H]12,-0.181
17,COC(=O)c1c(CC[C@@H](CO)NC(=O)N[C@H](Cn2cc(-c3cncn3C)nn2)C(C)C)oc(C(C)=O)c1C(=O)OC,-0.11
18,CCOC(=O)C1=CC[C@@H](c2ccc(-c3ccc(OCc4ccccc4)cc3)c(OC)c2)N(S(=O)(=O)c2ccc(C)cc2)[C@H]1c1ccccc1,-0.146
